Source: PubChem BioAssay
Rows were chosen to be rich in hits. Some 3.1% of all compounds tested hit in one or more screens of this group.
PPC-1+TRAIL kill: PPC-1 cancer cell killing with TRAIL present | cell killing (% activity), % at 4 µM or 5 µM | PPC-1 cells + TRAIL, ATPLite viability luminescence | hit rate 0.41% among 220,000 | AID 1443;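 active means cell killing above 50% in the first pass at 4 µM, then a duplicate retest at 5 µM averaging 50% or more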
Peg3 promoter: Peg3 promoter activity inhibition; HeLa PEG-Prom luciferase reporter, luminescence, overnight; inhibition, % at 20 µM; hit rate 1.7% among 360,000; AID 588405;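 active means inhibition of at least 50% at 20 µM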
TRAIL sens C8: caspase-8 TRAIL sensitization. NB7+C8 cells + TRAIL, ATPlite viability luminescence. hit rate 1% among 360,000. inhibition (viability loss, TRAIL sensitization), % at 10 µM. AID 624354;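 active means compounds causing at least 50% loss of cell viability in the single-dose screen, relative to plate controls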
KKLEB cytotox: reduces viability of KKLEB cystic fibrosis airway cells | activity change (cytotoxicity), % at 5 µM | KKLEB CF airway cells viability, ATPlite luminescence, overnight; stronger effect = lower value; cells stimulated with P. aeruginosa culture filtrate | hit rate 0.36% among 360,000 | AID 602141;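 active means corrected activity change at or below -50% at 5 µM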
CF NFkB block: inhibitors of cystic fibrosis induced NF-kB | KKLEB NF-kB-GFP reporter, PAF-induced, GFP fluorescence overnight | inhibition, % at 5 µM | hit rate 0.86% among 360,000 | AID 588850;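 active means at least 50% inhibition at 5 µM, scaled per plate between neutral and stimulator controls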;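 further: PAF is a Pseudomonas aeruginosa culture filtrate used as stimulus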
HIF-2a block: HIF-2a inhibition | 786-0 RCC cells HIF-2a reporter, luciferase luminescence, overnight | inhibition, % at 18.8 µM | hit rate 0.72% among 360,000;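 active means inhibition of the luminescence signal of 40% or more relative to plate controls, in a single-dose primary screen at 18.75 µM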
A number is an active result.

Screening CC(C)C1C(=O)N(Cc2cn(CC3CCCCC3)nn2)CCS(=O)(=O)N1Cc1ccc(-c2ccccc2)cc1 (stereo not drawn) returned Peg3 promoter inactive, TRAIL sens C8 inactive, KKLEB cytotox inactive, CF NFkB block inactive and HIF-2a block inactive.
For COc1ccc(NC(=O)CS(=O)CC(=O)Nc2ccc(-n3cnnn3)c(C)c2)cc1 (stereo not drawn) the results were Peg3 promoter inactive, TRAIL sens C8 inactive, KKLEB cytotox inactive, CF NFkB block inactive and HIF-2a block inactive.
Screening CC(C)N1C/C(=C/c2cccnc2)C(=O)/C(=C/c2cccnc2)C1 returned PPC-1+TRAIL kill inactive, Peg3 promoter inactive, TRAIL sens C8 inactive, KKLEB cytotox inactive, CF NFkB block inactive and HIF-2a block inactive.
Screening CC1C(=O)Nc2ccccc2N1C(=O)c1ccc(F)cc1 (stereo not drawn) returned Peg3 promoter inactive, TRAIL sens C8 inactive, KKLEB cytotox inactive, CF NFkB block inactive and HIF-2a block inactive.
For CCOc1cc(NC2CS(=O)(=O)CC2O)c(OCC)cc1NC(=O)c1ccccc1 (stereo not drawn) the results were PPC-1+TRAIL kill inactive, Peg3 promoter inactive, TRAIL sens C8 51.0, KKLEB cytotox inactive, CF NFkB block inactive and HIF-2a block inactive.
O=C(Cn1cc(COc2c(F)c(F)cc(F)c2F)nn1)c1ccc(O)cc1 was read as Peg3 promoter inactive, TRAIL sens C8 inactive, KKLEB cytotox inactive, CF NFkB block inactive and HIF-2a block inactive.
Screening Cc1cc(O)c(C(=O)/C=C/c2ccc(Cl)cc2)c(=O)o1 returned Peg3 promoter inactive, TRAIL sens C8 69.5, KKLEB cytotox inactive, CF NFkB block inactive and HIF-2a block inactive.
`O=C(CNC(=O)c1cccc(Br)c1)N/N=C/c1cc(Br)cc(Br)c1O` gave PPC-1+TRAIL kill inactive, Peg3 promoter 54, TRAIL sens C8 inactive, KKLEB cytotox inactive, CF NFkB block inactive and HIF-2a block inactive.
Screening CC(C)(C)Cc1c(-c2ccc(F)cc2)nc2ccc(Br)cn12 returned Peg3 promoter inactive, TRAIL sens C8 inactive, KKLEB cytotox inactive, CF NFkB block inactive and HIF-2a block inactive.
Screening COc1ccc(C(=O)Nc2ccc([N+](=O)[O-])cn2)c(OC)c1 returned PPC-1+TRAIL kill inactive, Peg3 promoter inactive, TRAIL sens C8 53, KKLEB cytotox inactive, CF NFkB block inactive and HIF-2a block inactive.
`C=CCC[C@@H](Cc1ccc(F)cc1)C(=O)OC[C@H](Cc1c[nH]c2ccccc12)NC(=O)[C@H](CC=C)CC(=O)N(CCO)Cc1ccccc1` gave Peg3 promoter 64, TRAIL sens C8 inactive, KKLEB cytotox inactive, CF NFkB block inactive and HIF-2a block inactive.
Screening O=C(CSc1nc2ccc(NC(=O)CSc3nnnn3-c3ccccc3)cc2s1)Nc1ccccc1 returned PPC-1+TRAIL kill inactive, Peg3 promoter inactive, TRAIL sens C8 inactive, KKLEB cytotox -65, CF NFkB block 61 and HIF-2a block inactive.
COc1ccc(C(C#N)=Cc2ccc(N(C)CCC#N)cc2)cc1 was read as Peg3 promoter inactive, TRAIL sens C8 inactive, KKLEB cytotox inactive, CF NFkB block inactive and HIF-2a block inactive.
For Nc1cc(=O)[nH]c(SCC(=O)N2N=C(c3ccc(Cl)cc3)CC2c2ccco2)n1 (stereo not drawn) the results were PPC-1+TRAIL kill inactive, Peg3 promoter inactive, TRAIL sens C8 inactive, KKLEB cytotox inactive, CF NFkB block inactive and HIF-2a block inactive.
For CN(C)CCCn1c(SCC(=O)Nc2nc(-c3cccc(Br)c3)cs2)nc2ccccc2c1=O the results were PPC-1+TRAIL kill inactive, Peg3 promoter 104, TRAIL sens C8 inactive, KKLEB cytotox inactive, CF NFkB block inactive and HIF-2a block inactive.
Oc1ccc(C[C@H]2CNC(=S)N2CC2CCCN2C[C@H](Cc2ccccc2)N2C[C@H](Cc3ccc(O)cc3)N(CC3CCCCC3)C2=S)cc1 (stereo partly drawn) was read as Peg3 promoter 97, TRAIL sens C8 inactive, KKLEB cytotox inactive, CF NFkB block inactive and HIF-2a block inactive.
Screening Cc1ccc(SCC(=O)OC(C)C(=O)NCc2ccccc2)cc1 (stereo not drawn) returned Peg3 promoter inactive, TRAIL sens C8 inactive, KKLEB cytotox inactive, CF NFkB block inactive and HIF-2a block inactive.
Cc1ccc(S(=O)(=O)N2C[C@H]3C(=O)C[C@@H](c4ccc(Cl)cc4)N(S(=O)(=O)c4ccc(C)cc4)[C@H]3C[C@H]2c2cccc3ccccc23)cc1 was read as Peg3 promoter inactive, TRAIL sens C8 inactive, KKLEB cytotox inactive, CF NFkB block inactive and HIF-2a block inactive.
C=C1C(=O)[C@]23C[C@H]1CCC2[C@@]1(C)C(C[C@@H]3O)[C@](C)(C(=O)OC)CC[C@@H]1OC(C)=O (stereo partly drawn) was read as Peg3 promoter 102, TRAIL sens C8 inactive, KKLEB cytotox -100, CF NFkB block 89 and HIF-2a block 98.
`CC(NCC(O)COc1ccc2ccccc2c1)c1ccccc1` (stereo not drawn) gave Peg3 promoter 65.9, TRAIL sens C8 inactive, KKLEB cytotox inactive, CF NFkB block inactive and HIF-2a block inactive.
O=C1Nc2ccccc2N(C(=O)c2ccc(-c3ccccc3)cc2)C1c1nc2ccccc2[nH]1 (stereo not drawn) was read as TRAIL sens C8 74 and HIF-2a block inactive.
CCOC1=C2[C@H](c3ccccc3F)N(S(=O)(=O)c3ccc(C)cc3)C[C@H]2n2c(=O)n(-c3ccccc3)c(=O)n2C1 was read as Peg3 promoter inactive, TRAIL sens C8 inactive, KKLEB cytotox inactive, CF NFkB block inactive and HIF-2a block inactive.
Screening CNC[C@@H]1OCc2ccccc2-c2ccccc2C(=O)N([C@H](C)CO)C[C@@H]1C returned Peg3 promoter inactive, TRAIL sens C8 inactive, KKLEB cytotox inactive, CF NFkB block inactive and HIF-2a block inactive.
For CC(=O)OC1(C(C)=O)CCC2C3CC(Cl)C4=CC(=O)CCC4(C)C3CCC21C (stereo not drawn) the results were Peg3 promoter inactive, TRAIL sens C8 inactive, KKLEB cytotox inactive, CF NFkB block inactive and HIF-2a block inactive.
Screening CC(C)c1ccc(S(=O)(=O)c2cc3cc(Br)ccc3oc2=O)cc1 returned PPC-1+TRAIL kill inactive, Peg3 promoter 88, TRAIL sens C8 inactive, KKLEB cytotox inactive, CF NFkB block inactive and HIF-2a block inactive.
CCOC(=O)[C@]12CCCC=C1N(Cc1ccc3c(c1)OCO3)C(=O)[C@H](CC(=O)NCCC(C)C)C2 was read as TRAIL sens C8 inactive and HIF-2a block inactive.
Cc1ccc(-c2nc3cnccn3c2Nc2c(C)cccc2C)o1 was read as PPC-1+TRAIL kill inactive, Peg3 promoter 101.7, TRAIL sens C8 inactive, KKLEB cytotox inactive, CF NFkB block inactive and HIF-2a block inactive.
For CC(C)(C)c1ccc(-c2nc3[nH]c(=O)cc(NC(=O)c4ccco4)n3n2)cc1 the results were Peg3 promoter inactive, TRAIL sens C8 62, KKLEB cytotox inactive, CF NFkB block inactive and HIF-2a block inactive.
CCOC(=O)c1c2c(n(Cc3ccccc3)c1C)C(=O)C(=O)c1ccccc1-2 was read as Peg3 promoter 93, TRAIL sens C8 93, KKLEB cytotox -75, CF NFkB block 61 and HIF-2a block 89.
